# Source: the supplement of paper PMC8728848
# Shown is part of a subset that was picked to be rich in the strongest signals.
# Assays:
# Assay in all cases: glycan array binding signal (z-score within array); higher = stronger binding
# Settings in all cases: glycan notation: IUPAC condensed, linker removed
# [1] = target: Fuc(a1-2)Gal(b1-3)GalNAc(b1-3)Gal(a1-4)Gal(b1-4)Glc
# In short: (§1)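 From the Consortium for Functional Glycomics database, 3228 arrays were curated, keeping only those whose protein sequence was available. Binding is given as a within-array Z-score averaged across arrays sharing a protein sequence and across linkers. Negative Z-scores can be read as non-binding.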
# [2] = target: Fuc(a1-2)Gal(b1-3)GlcNAc(b1-3)[Neu5Ac(a2-6)Gal(b1-4)GlcNAc(b1-6)]Gal(b1-4)Glc
# In short: as §1
# [3] = target: Fuc(a1-2)Gal(b1-4)[Fuc(a1-3)]GlcNAc(b1-2)Man(a1-3)[Fuc(a1-2)Gal(b1-4)[Fuc(a1-3)]GlcNAc(b1-2)Man(a1-6)]Man(b1-4)GlcNAc(b1-4)GlcNAc
# In short: as §1
# [4] = target: Fuc(a1-2)[Gal(a1-3)]Gal(b1-4)Glc
# In short: as §1
# [5] = target: Fuc(a1-2)[GalNAc(a1-3)]Gal(b1-3)GalNAc(a1-3)[Fuc(a1-2)]Gal(b1-4)GlcNAc
# In short: as §1
# [6] = target: Fuc(a1-2)[GalNAc(a1-3)]Gal(b1-3)GlcNAc
# In short: as §1
# [7] = target: Fuc(a1-3)[Gal(b1-4)]Glc6S
# In short: as §1
# [8] = target: Gal(b1-3)Gal(b1-4)GlcNAc(b1-2)Man(a1-3)[Gal(b1-3)Gal(b1-4)GlcNAc(b1-2)Man(a1-6)]Man(b1-4)GlcNAc(b1-4)GlcNAc
# In short: as §1
# [9] = target: Gal(b1-3)[Fuc(a1-4)]GlcNAc
# In short: as §1
# [10] = target: Gal(b1-3)[Neu5Ac(a2-6)]GalNAc
# In short: as §1
# Gal(b1-4)GlcNAc = target: Gal(b1-4)GlcNAc
# In short: as §1
# [11] = target: Gal(b1-4)GlcNAc(b1-2)Man(a1-3)Man(b1-4)GlcNAc(b1-4)GlcNAc
# In short: as §1
# [12] = target: Gal(b1-4)GlcNAc(b1-2)Man(a1-3)[GlcNAc(b1-2)Man(a1-6)]Man(b1-4)GlcNAc(b1-4)GlcNAc
# In short: as §1
# [13] = target: Gal(b1-4)GlcNAc(b1-2)[Gal(b1-4)GlcNAc(b1-4)]Man(a1-3)[GlcNAc(b1-4)][Gal(b1-4)GlcNAc(b1-2)Man(a1-6)]Man(b1-4)GlcNAc(b1-4)GlcNAc
# In short: as §1
# [14] = target: Gal(b1-4)GlcNAc(b1-2)[Gal(b1-4)GlcNAc(b1-4)]Man(a1-3)[GlcNAc(b1-4)][Gal(b1-4)GlcNAc(b1-2)[Gal(b1-4)GlcNAc(b1-6)]Man(a1-6)]Man(b1-4)GlcNAc(b1-4)GlcNAc
# In short: as §1
# [15] = target: Gal(b1-4)GlcNAc(b1-2)[Gal(b1-4)GlcNAc(b1-6)]Man(a1-6)[GlcNAc(b1-4)][Gal(b1-4)GlcNAc(b1-2)Man(a1-3)]Man(b1-4)GlcNAc(b1-4)GlcNAc
# In short: as §1
# [16] = target: Gal(b1-4)GlcNAc(b1-3)GalNAc
# In short: as §1
# [17] = target: Gal(b1-4)GlcNAc(b1-3)[Gal(b1-4)GlcNAc(b1-6)]Gal(b1-4)GlcNAc
# In short: as §1
# [18] = target: Gal(b1-4)GlcNAc(b1-3)[Gal(b1-4)GlcNAc(b1-6)]GalNAc
# In short: as §1
# [19] = target: GalNAc(a1-3)GalNAc(b1-3)Gal(a1-4)Gal(b1-4)Glc
# In short: as §1
# [20] = target: GlcNAc(b1-2)Man(a1-3)[GlcNAc(b1-4)][GlcNAc(b1-2)Man(a1-6)]Man(b1-4)GlcNAc(b1-4)GlcNAc
# In short: as §1
# [21] = target: GlcNAc(b1-3)[GlcNAc(b1-6)]GlcNAc(b1-4)GlcNAc
# In short: as §1
# [22] = target: GlcNAc(b1-4)[GlcNAc(b1-6)]GalNAc
# In short: as §1
# [23] = target: GlcNAc6S(b1-3)Gal(b1-4)GlcNAc
# In short: as §1
# [24] = target: Man(a1-2)Man(a1-2)Man(a1-6)[Man(a1-3)]Man
# In short: as §1
# [25] = target: Man(a1-2)Man(a1-3)[Man(a1-2)Man(a1-6)]Man
# In short: as §1
# [26] = target: Man(a1-2)Man(a1-3)[Man(a1-2)Man(a1-6)]Man(a1-6)[Man(a1-2)Man(a1-2)Man(a1-3)]Man
# In short: as §1
# [27] = target: Man(a1-2)Man(a1-3)[Man(a1-2)Man(a1-6)]Man(a1-6)[Man(a1-2)Man(a1-2)Man(a1-3)]Man(b1-4)GlcNAc(b1-4)GlcNAc
# In short: as §1
# [28] = target: Man(a1-2)Man(a1-6)[Man(a1-3)]Man(a1-6)[Man(a1-2)Man(a1-2)Man(a1-3)]Man
# In short: as §1
# [29] = target: Man(a1-2)Man(a1-6)[Man(a1-3)]Man(a1-6)[Man(a1-2)Man(a1-2)Man(a1-3)]Man(b1-4)GlcNAc(b1-4)GlcNAc
# In short: as §1
# Man(a1-3)[Man(a1-6)]Man = target: Man(a1-3)[Man(a1-6)]Man
# In short: as §1
# [30] = target: Man(a1-3)[Man(a1-6)]Man(a1-6)[Man(a1-2)Man(a1-3)]Man(b1-4)GlcNAc(b1-4)GlcNAc
# In short: as §1
# [31] = target: Man(a1-3)[Man(a1-6)]Man(a1-6)[Man(a1-3)]Man
# In short: as §1
# Neu5Ac(a2-3)Gal = target: Neu5Ac(a2-3)Gal
# In short: as §1
# [32] = target: Neu5Ac(a2-3)Gal(b1-3)GalNAc(b1-4)[Neu5Ac(a2-8)Neu5Ac(a2-3)]Gal(b1-4)Glc
# In short: as §1
# [33] = target: Neu5Ac(a2-3)Gal(b1-4)GlcNAc
# In short: as §1
# [34] = target: Neu5Ac(a2-3)Gal(b1-4)GlcNAc(b1-2)Man(a1-3)[GlcNAc(b1-2)Man(b1-4)GlcNAc(b1-2)Man(a1-6)]Man(b1-4)GlcNAc(b1-4)GlcNAc
# In short: as §1
# [35] = target: Neu5Ac(a2-3)Gal(b1-4)GlcNAc(b1-3)Gal(b1-4)GlcNAc(b1-3)Gal(b1-4)GlcNAc
# In short: as §1
# [36] = target: Neu5Ac(a2-6)GlcNAc(b1-4)GlcNAc(b1-4)GlcNAc
# In short: as §1
# [37] = target: Neu5Ac9Ac(a2-3)Gal(b1-4)GlcNAc
# In short: as §1
# [38] = target: Neu5Ac9Ac(a2-6)Gal(b1-4)GlcNAc
# In short: as §1
binder,measurement,setting,value
"ConA (Canavalia ensiformis), P02866 (protein) MAISKKSSLFLPIFTFITMFLMVVNKVSSSTHETNALHFMFNQFSKDQKDLILQGDATTGTDGNLELTRVSSNGSPQGSSVGRALFYAPVHIWESSAVVASFEATFTFLIKSPDSHPADGIAFFISNIDSSIPSGSTGRLLGLFPDANVIRNSTTIDFNAAYNADTIVAVELDTYPNTDIGDPSYPHIGIDIKSVRSKKTAKWNMQNGKVGTAHIIYNSVDKRLSAVVSYPNADSATVSYDVDLDNVLPEWVRVGLSASTGLYKETNTILSWSFTSKLKSNEIPDIATVV",glycan array binding signal (z-score),[1],-0.286
same,glycan array binding signal (z-score),[2],-0.189
same,glycan array binding signal (z-score),[3],-0.056
same,glycan array binding signal (z-score),[4],-0.278
same,glycan array binding signal (z-score),[5],-0.245
same,glycan array binding signal (z-score),[6],-0.279
same,glycan array binding signal (z-score),[7],-0.245
same,glycan array binding signal (z-score),[8],0.087
same,glycan array binding signal (z-score),[9],-0.274
same,glycan array binding signal (z-score),[10],-0.129
same,glycan array binding signal (z-score),Gal(b1-4)GlcNAc,-0.225
same,glycan array binding signal (z-score),[11],-0.192
same,glycan array binding signal (z-score),[12],0.311
same,glycan array binding signal (z-score),[13],-0.211
same,glycan array binding signal (z-score),[14],-0.196
same,glycan array binding signal (z-score),[15],-0.24
same,glycan array binding signal (z-score),[16],-0.228
same,glycan array binding signal (z-score),[17],-0.208
same,glycan array binding signal (z-score),[18],-0.214
same,glycan array binding signal (z-score),[19],-0.201
same,glycan array binding signal (z-score),[20],-0.108
same,glycan array binding signal (z-score),[21],-0.317
same,glycan array binding signal (z-score),[22],-0.264
same,glycan array binding signal (z-score),[23],-0.088
same,glycan array binding signal (z-score),[24],4.9
same,glycan array binding signal (z-score),[25],3.94
same,glycan array binding signal (z-score),[26],7.48
same,glycan array binding signal (z-score),[27],3.33
same,glycan array binding signal (z-score),[28],7.39
same,glycan array binding signal (z-score),[29],4.46
same,glycan array binding signal (z-score),Man(a1-3)[Man(a1-6)]Man,5.51
same,glycan array binding signal (z-score),[30],4.75
same,glycan array binding signal (z-score),[31],4.27
same,glycan array binding signal (z-score),Neu5Ac(a2-3)Gal,-0.283
same,glycan array binding signal (z-score),[32],-0.248
same,glycan array binding signal (z-score),[33],-0.29
same,glycan array binding signal (z-score),[34],-0.041
same,glycan array binding signal (z-score),[35],-0.269
same,glycan array binding signal (z-score),[36],-0.184
same,glycan array binding signal (z-score),[37],-0.009
same,glycan array binding signal (z-score),[38],-0.243
